# From PubChem BioAssay (NCI)
# About 83,000 compounds went through this panel and 20% of them were active in at least one assay; those are over-represented in the sample as a whole.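 Results are percent growth after 48 hours of single-concentration exposure. 100 means growth as in untreated cells, lower positive values show inhibition; negative values down to -100 show cell death.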 Activity calls are given as the source filed them.
# Test system: SNB-19 CNS
# Assay: NCI-60 one-dose screen, 48 h (100 = growth as untreated, 0 = no growth, -100 = all killed)
# Conditions: 10 µM unless noted
# Protocol: Growth inhibition of the SNB-19 human tumor cell line is measured as a screen for anti-cancer activity. Cells are grown in 96 well plates and exposed to the test compound for 48 hours. Compounds are tested at a single concentration, which is 10^-5 M for most compounds. The reported endpoint is percent growth (GI% or GIPRCNT), where numbers from 0 - 100% represent growth inhibition, and numbers from -100% - 0 represent cell death. For example, a value of 40 represents 60% growth inhibition. A value of 0 means no net growth occurred over the course of the experiment. A value of -40 indicates 40% of cells at the beginning of the experiment died by the end of the experiment. A value of -100 means all cells are dead at the end of the experiment.
# NCI-60 Human Tumor Cell Lines Screen was performed using the standard one-dose NCI protocol, which is described in more detail at https://dtp.cancer.gov/discovery_development/nci-60/default.htm.
# Compounds with GIPRCNT values below 10 were considered active. Activity score was based on GIPRCNT using the following formula: […]
# Score is 0 for GIPRCNT values of 100 or above, 50 for GIPRCNT values of 0, and 100 for GIPRCNT values of -100.
row,SMILES,growth
1,O=c1[nH]n(C(=S)N/N=C/c2ccccc2Cl)c(=O)c2ccccc12,8.55% (active)
2,COc1ccc(Cc2nn(CC(=O)N/N=C/c3ccc(F)cc3)c(=O)c3c(C)noc23)cc1,20.1% (inactive)
3,COc1c(F)ccc(C(=O)Nc2ccc3nc(NC(=O)C4CCCN(S(=O)(=O)c5ccc(C(F)(F)F)cc5)C4)sc3c2)c1F (stereo not given),83.8% (inactive)
4,COc1cc2c(c(OC)c1OC)C(=O)CC(c1cccc(NC(=O)c3cc(NC(=O)[C@H](C)N)ccc3Cl)c1)O2 (stereo not given in full),67.1% (inactive)
5,COc1ccc2nc(Nc3cccc(NC(=O)c4ccc(CN5CCCN(C)CC5)c(C(F)(F)F)c4)c3)ccc2c1,-76.4% (active)
6,O=C(NNc1nc2cc(F)ccc2n2c(C(=O)N3CCN(C4CC4)CC3)ccc12)c1ncccn1,30.7% (inactive)
7,COC(OC)C1=C(C)OC(N)=C(C#N)C12C(=O)Nc1ccccc12 (stereo not given),97% (inactive)
8,O=C(Cn1nc(-c2ccccc2)ccc1=O)N/N=C/c1ccc(N2CCOCC2)cc1,89.9% (inactive)
9,COc1cccc(COc2ccc(NC(=O)Nc3ccc(Cl)c(C(F)(F)F)c3)cc2)c1,24.6% (inactive)
10,Cc1ccc(-c2nc(C#N)c(S(=O)(=O)N3CCN(S(=O)(=O)c4ccc(Cl)cc4)CC3)o2)cc1,68.9% (inactive)
11,COc1ccc(C2=NN(C(C)=O)C(c3ccc(OCc4ccc(Cl)cc4)c(OC)c3)C2)cc1OC (stereo not given),51.4% (inactive)
12,Cn1cc(-c2cc(N)n3nc(-c4cn(C)c5ccc(Cl)cc45)cc3n2)c2ccccc21,108% (inactive)
13,S=C(Nc1ccccc1)Nc1ccc(OCc2nc3ccccc3[nH]2)cc1,39.8% (inactive)
14,O=C(COc1ccc(NC(=O)Nc2ccc(Cl)c(Cl)c2)cc1)N=Nc1c(O)[nH]c2ccc([N+](=O)[O-])cc12,67% (inactive)
15,CC(C)c1ccc2c(N)c(C(=O)Nc3cccc(C(F)(F)F)c3)sc2n1,87.3% (inactive)
16,C=C1CC[C@@H]2[C@]3(C)COC(c4cn(-c5ccccc5)nc4-c4cccc([N+](=O)[O-])c4)O[C@@H]3CC[C@@]2(C)[C@@H]1C/C=C1/C(=O)OC[C@H]1O (stereo not given in full),23.5% (inactive)
17,COc1ccc(C(=O)/C=C/c2ccc3ccccc3c2)cc1S(N)(=O)=O,-49.6% (active)
18,CCN1C(=O)N(CC)C2NNC(Sc3c(C(=O)O)c4ccccc4n(C4CCCC4)c3=O)=NC21 (stereo not given),38.8% (inactive)
19,COc1ccc(/C=C2\C(=N)N=C(SCc3nc4ccccc4[nH]3)NC2=O)cc1,104% (inactive)
20,CC(=O)Nc1cccc(Nc2nc(NCc3ccccc3)c3ccccc3n2)c1,-98.3% (active)

row,SMILES,growth
1,NS(=O)(=O)c1ccc(-n2cc(-c3cccc(NC(=O)c4cc(C(F)(F)F)cc(C(F)(F)F)c4)c3)nn2)cc1,25% (inactive)
2,Cc1cccc(NC(=O)CN2CCN(c3ncnc4c3cnn4-c3ccccc3)CC2)c1,83.1% (inactive)
3,COc1ccc2c(c1)c(/C=N/Nc1ccc3ccccc3n1)cn2C,71.3% (inactive)
4,CCN(CC)c1ccc(/C=N/Nc2nc(-c3ccc(Br)cc3)cs2)c(O)c1,107% (inactive)
5,COc1cc2oc(-c3cccc(NC(=O)[C@H](CC(N)=O)NC(=O)OC(C)(C)C)c3)cc(=O)c2c(OC)c1OC,96% (inactive)
6,N#Cc1ccc(C(=O)Nn2c(N)cc3ccccc3c2=O)cc1,94.6% (inactive)
7,Cc1ccc(S(=O)(=O)c2nc(S(=O)(=O)c3ccc(C)cc3)c(N3CCN(C)CC3)s2)cc1,85.7% (inactive)
8,COc1ccc(-c2ccnc(SCc3cc4ccccc4[nH]c3=O)n2)cc1,64% (inactive)
9,O=C(NNc1ccccc1)n1c(=O)c2ccccc2c(=O)n1-c1ccccc1,94.6% (inactive)
10,C=CC[N+](C)(C)CCn1c2ccccc2c2nc3cc(C)c(C)cc3nc21,19.2% (inactive)
11,CCOC(=O)C(N=Nc1ccc(S(=O)(=O)N=C(N)N)cc1)C(C)=O (stereo not given),101% (inactive)
12,CC(=O)Nc1ccc(-n2cnc3ccc(-c4ccc(O)cc4)cc32)cc1,55.5% (inactive)
13,COc1cc2c(c(OC)c1OC)C(=O)CC(c1cccc(NC(=O)[C@@H](N)CC(C)C)c1)O2 (stereo not given in full),91.2% (inactive)
14,CN(C)c1nc(NCCNS(=O)(=O)c2ccc(C3=Nc4c(N)nc(N)nc4NC(c4ccc(Cl)cc4)C3)cc2)nc(Nc2ccc(F)cc2)n1 (stereo not given),34.5% (inactive)
15,O=C(CSc1nc2ccccc2c(=O)[nH]1)NCCN1CCCCC1,94.6% (inactive)
16,Cc1ccc(S(=O)(=O)c2nc(S(=O)(=O)c3ccc(C)cc3)c(N3CCC(O)CC3)s2)cc1,68.3% (inactive)
17,CC(=O)Nc1ccc(-c2nc3cc(-c4ccc(O)cc4)ccc3n2C)cc1,68.8% (inactive)
18,COc1ccc(/C=N/NC(=O)Cn2nc(Cc3ccc(OC)cc3)c3onc(C)c3c2=O)cc1,56.3% (inactive)
19,Cc1sc2c(c1C)C(c1ccc(Cl)cc1)=N[C@@H](CC(=O)NCCCCCNC(=O)COc1ccc(C3CCC(=O)NC3=O)cc1)c1nnc(C)n1-2 (stereo not given in full),23.8% (inactive)
20,COc1cccc(/C=C/c2nc3ccccc3c(=O)n2CC(=O)Nc2ccc(Cl)cc2)c1,76.3% (inactive)
